{"source": "the supplement of paper PMC8728848", "binders": {"B1": {"name": "Gs78B-bfa-542-29-542 (Bacteroides fragilis) (protein)", "chain": "SEDINRNPLLPTKEDEKMDGVIYGAYLPNLEKSVIPIGTASESTEPVNRYQIGVNLAGDAWAGYMSPRDNKFNGSKNFTNYFMYENWVNYVYSFMVTDVYSPWMQIKRISQDEGTRNDEIYALAQIIKIAALHRTTDMFGPIPYSQVGKGSFKVAYDSQESVYRSFLKELEEAVQTLDDYSNKSKEVLPAFDIVYNGDVNKWMRFANSLMLRLAIRVRFADAGLAKEYAEKAVKHPAGLINSKELAAQMGKGAGLQMKNPLKVINEEYNDTRMGATIYSYLAGYNDARAAVYFVKNNGFKAVRCGIAKSGDAYNGFTRPNVHEDDPLYWMKASEVCFLKAEGALAGFDMGGSAGDFYNAGIRMSFSENGLDNSSAETYLKDSTRKPANYTDTSNGELSANAPSSITIRWENGATEEEKLERIITQKYLAIFPNGQEAWTEWRRTGYPRQIVVAENKTNSAVLIGNGYDLGGVRRLPYPRTEYEQNGENLHNAISQYLGGVDNAATKVWWDKKSK"}}, "assay_in_all_cases": "glycan array binding signal (z-score within array); higher = stronger binding", "conditions_in_all_cases": "glycan notation: IUPAC condensed, linker removed", "key": {"GalNAc3S(b1-4)GlcNAc3S": {"target": "GalNAc3S(b1-4)GlcNAc3S", "summary_of_the_method": "(§1)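 The binding signal is a Z-score computed within each array and averaged over linkers. Arrays of the same protein sequence at different concentrations or buffers were also averaged together. Data originate from 3228 arrays in the Consortium for Functional Glycomics database, kept only where the protein sequence was available.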"}, "GalNAc6S(b1-4)GlcNAc": {"target": "GalNAc6S(b1-4)GlcNAc", "summary_of_the_method": "as §1"}, "Glc(b1-6)Glc": {"target": "Glc(b1-6)Glc", "summary_of_the_method": "as §1"}, "GlcA(b1-6)Gal": {"target": "GlcA(b1-6)Gal", "summary_of_the_method": "as §1"}, "[1]": {"target": "GlcNAc(a1-4)Gal(b1-4)GlcNAc(b1-3)Gal(b1-4)GlcNAc", "summary_of_the_method": "as §1"}, "[2]": {"target": "GlcNAc(b1-2)[GlcNAc(b1-4)]Man(a1-3)[GlcNAc(b1-4)][GlcNAc(b1-2)Man(a1-6)]Man(b1-4)GlcNAc(b1-4)GlcNAc", "summary_of_the_method": "as §1"}, "[3]": {"target": "GlcNAc(b1-2)[GlcNAc(b1-6)]Man(a1-6)[GlcNAc(b1-4)][GlcNAc(b1-2)Man(a1-3)]Man(b1-4)GlcNAc(b1-4)GlcNAc", "summary_of_the_method": "as §1"}, "[4]": {"target": "GlcNAc(b1-3)Gal(b1-3)GalNAc", "summary_of_the_method": "as §1"}, "[5]": {"target": "GlcNAc(b1-3)Gal(b1-4)GlcNAc(b1-2)Man(a1-3)[GlcNAc(b1-3)Gal(b1-4)GlcNAc(b1-2)Man(a1-6)]Man(b1-4)GlcNAc(b1-4)GlcNAc", "summary_of_the_method": "as §1"}, "[6]": {"target": "GlcNAc(b1-4)Gal(b1-4)GlcNAc", "summary_of_the_method": "as §1"}, "GlcNAc(b1-6)GalNAc": {"target": "GlcNAc(b1-6)GalNAc", "summary_of_the_method": "as §1"}, "Kdn(a2-3)Gal(b1-4)GlcNAc": {"target": "Kdn(a2-3)Gal(b1-4)GlcNAc", "summary_of_the_method": "as §1"}, "[7]": {"target": "Man(a1-2)Man(a1-6)[Man(a1-3)]Man(a1-6)[Man(a1-2)Man(a1-2)Man(a1-3)]Man", "summary_of_the_method": "as §1"}, "[8]": {"target": "Man(a1-3)[Man(a1-6)]Man(a1-6)[Man(a1-2)Man(a1-3)]Man(b1-4)GlcNAc(b1-4)GlcNAc", "summary_of_the_method": "as §1"}, "[9]": {"target": "Neu5Ac(a2-3)Gal(b1-3)GlcNAc", "summary_of_the_method": "as §1"}, "[10]": {"target": "Neu5Ac(a2-3)Gal(b1-3)[Fuc(a1-4)]GlcNAc", "summary_of_the_method": "as §1"}, "[11]": {"target": "Neu5Ac(a2-3)Gal(b1-4)GlcNAc(b1-2)Man", "summary_of_the_method": "as §1"}, "[12]": {"target": "Neu5Ac(a2-3)Gal(b1-4)GlcNAc(b1-2)[Neu5Ac(a2-3)Gal(b1-4)GlcNAc(b1-6)]Man(a1-6)[Neu5Ac(a2-3)Gal(b1-4)GlcNAc(b1-2)Man(a1-3)]Man(b1-4)GlcNAc(b1-4)GlcNAc", "summary_of_the_method": "as §1"}, "[13]": {"target": "Neu5Ac(a2-3)Gal(b1-4)GlcNAc(b1-3)Gal(b1-4)GlcNAc(b1-3)Gal(b1-4)GlcNAc", "summary_of_the_method": "as §1"}, "[14]": {"target": "Neu5Ac(a2-3)Gal(b1-4)[Fuc(a1-3)]GlcNAc(b1-6)[Neu5Ac(a2-3)Gal(b1-3)]GalNAc", "summary_of_the_method": "as §1"}, "Neu5Ac(a2-6)Gal(b1-4)Glc": {"target": "Neu5Ac(a2-6)Gal(b1-4)Glc", "summary_of_the_method": "as §1"}, "[15]": {"target": "Neu5Ac(a2-6)Gal(b1-4)GlcNAc(b1-2)Man(a1-3)Man(b1-4)GlcNAc(b1-4)GlcNAc", "summary_of_the_method": "as §1"}, "[16]": {"target": "Neu5Ac(a2-6)Gal(b1-4)GlcNAc(b1-2)[Neu5Ac(a2-6)Gal(b1-4)GlcNAc(b1-6)]Man(a1-6)[Neu5Ac(a2-6)Gal(b1-4)GlcNAc(b1-2)Man(a1-3)][GlcNAc(b1-4)]Man(b1-4)GlcNAc(b1-4)GlcNAc", "summary_of_the_method": "as §1"}, "[17]": {"target": "Neu5Ac(a2-8)Neu5Ac(a2-3)Gal(b1-3)GalNAc(b1-4)[Neu5Ac(a2-8)Neu5Ac(a2-3)]Gal(b1-4)Glc", "summary_of_the_method": "as §1"}, "[18]": {"target": "Neu5Ac(a2-8)Neu5Ac(a2-8)Neu5Ac(a2-3)[Gal(b1-3)GalNAc(b1-4)]Gal(b1-4)Glc", "summary_of_the_method": "as §1"}, "[19]": {"target": "Neu5Ac(a2-8)Neu5Ac(a2-8)Neu5Ac(a2-8)Neu5Ac(a2-3)[GalNAc(b1-4)]Gal(b1-4)Glc", "summary_of_the_method": "as §1"}, "[20]": {"target": "Neu5Gc(a2-3)Gal(b1-4)[Fuc(a1-3)]GlcNAc", "summary_of_the_method": "as §1"}}, "note": "This excerpt belongs to a sample that is enriched for the strongest signals."}
{"binder": "B1", "values": [{"measurement": "glycan array binding signal (z-score)", "setting": "GalNAc3S(b1-4)GlcNAc3S", "value": -0.813}, {"measurement": "glycan array binding signal (z-score)", "setting": "GalNAc6S(b1-4)GlcNAc", "value": -0.336}, {"measurement": "glycan array binding signal (z-score)", "setting": "Glc(b1-6)Glc", "value": -0.312}, {"measurement": "glycan array binding signal (z-score)", "setting": "GlcA(b1-6)Gal", "value": 2.77}, {"measurement": "glycan array binding signal (z-score)", "setting": "[1]", "value": -0.691}, {"measurement": "glycan array binding signal (z-score)", "setting": "[2]", "value": -0.838}, {"measurement": "glycan array binding signal (z-score)", "setting": "[3]", "value": -0.844}, {"measurement": "glycan array binding signal (z-score)", "setting": "[4]", "value": -0.48}, {"measurement": "glycan array binding signal (z-score)", "setting": "[5]", "value": -0.439}, {"measurement": "glycan array binding signal (z-score)", "setting": "[6]", "value": -0.828}, {"measurement": "glycan array binding signal (z-score)", "setting": "GlcNAc(b1-6)GalNAc", "value": -0.233}, {"measurement": "glycan array binding signal (z-score)", "setting": "Kdn(a2-3)Gal(b1-4)GlcNAc", "value": 2.84}, {"measurement": "glycan array binding signal (z-score)", "setting": "[7]", "value": -0.844}, {"measurement": "glycan array binding signal (z-score)", "setting": "[8]", "value": 3.49}, {"measurement": "glycan array binding signal (z-score)", "setting": "[9]", "value": -0.067}, {"measurement": "glycan array binding signal (z-score)", "setting": "[10]", "value": -0.793}, {"measurement": "glycan array binding signal (z-score)", "setting": "[11]", "value": 2.92}, {"measurement": "glycan array binding signal (z-score)", "setting": "[12]", "value": 0.079}, {"measurement": "glycan array binding signal (z-score)", "setting": "[13]", "value": -0.832}, {"measurement": "glycan array binding signal (z-score)", "setting": "[14]", "value": 5.64}, {"measurement": "glycan array binding signal (z-score)", "setting": "Neu5Ac(a2-6)Gal(b1-4)Glc", "value": -0.346}, {"measurement": "glycan array binding signal (z-score)", "setting": "[15]", "value": 1.48}, {"measurement": "glycan array binding signal (z-score)", "setting": "[16]", "value": -0.454}, {"measurement": "glycan array binding signal (z-score)", "setting": "[17]", "value": 0.648}, {"measurement": "glycan array binding signal (z-score)", "setting": "[18]", "value": -0.843}, {"measurement": "glycan array binding signal (z-score)", "setting": "[19]", "value": 1.92}, {"measurement": "glycan array binding signal (z-score)", "setting": "[20]", "value": 0.283}]}
